MCF10A rereplic: DNA re-replication induction in MCF 10a cells; 2.9% of 350,000 active; Potency, µM (doses to about 46.1 µM), most hits filed as activators; MCF 10A DNA re-replication, Hoechst nuclear intensity, 48 h; note: nearly all actives have a fitted effect of over 50% in size
KB-3-1 cytotox: KB-3-1 parental cell cytotoxicity. AID 1347075. KB-3-1 viability, CellTiter-Glo ATP luminescence, 72 h. 1.4% of 400,000 active. Potency, µM (top dose mostly 46.1 µM), hits mostly cytotoxic; note: nearly all actives have a fitted effect of over 60% in size
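Parental KB-3-1 viability, qHTS format: 72 h compound exposure, 37 °C; CellTiter-Glo; media-only wells and DMSO plates as controls; concentration-effect fits on corrected data.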
KB-V1 cytotox: KB-V1 MDR subline cytotoxicity | KB-V1 MDR cells viability, CellTiter-Glo, 72 h | Potency, µM (highest dose often 46.1 µM), most hits filed as cytotoxic | 3.4% of 400,000 active; note: nearly all actives have a fitted effect of over 60% in size
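Cytotoxicity via CellTiter-Glo luminescence after 72 h compound exposure at 37 degrees C. Cells: drug-selected KB-V1 line, DMEM phenol-red free plus 10% FBS. Compounds tested at multiple concentrations; normalized data fitted to concentration-effect curves.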
TSG101-PTAP inh: blocks PTAP/TSG101 interaction to inhibit HIV-1 budding. Fluorescence polarization, FITC-PTAP peptide / Tsg101 binding. AID 493005. 340,000 tested, under 10 active. Potency, µM (highest dose often 115 µM), most hits filed as inhibitors; active = well fitted inhibition curve with a large enough effect in the main read-out, with a control signal flat, not every such curve was filed as active; inconclusive = small, poorly fitted or top-dose-only effect, or effect the other way, or a change in a side signal; inactive = no such curve, though single readings can be large or run the other way
Target sequence (Q99816 whole entry, looked up): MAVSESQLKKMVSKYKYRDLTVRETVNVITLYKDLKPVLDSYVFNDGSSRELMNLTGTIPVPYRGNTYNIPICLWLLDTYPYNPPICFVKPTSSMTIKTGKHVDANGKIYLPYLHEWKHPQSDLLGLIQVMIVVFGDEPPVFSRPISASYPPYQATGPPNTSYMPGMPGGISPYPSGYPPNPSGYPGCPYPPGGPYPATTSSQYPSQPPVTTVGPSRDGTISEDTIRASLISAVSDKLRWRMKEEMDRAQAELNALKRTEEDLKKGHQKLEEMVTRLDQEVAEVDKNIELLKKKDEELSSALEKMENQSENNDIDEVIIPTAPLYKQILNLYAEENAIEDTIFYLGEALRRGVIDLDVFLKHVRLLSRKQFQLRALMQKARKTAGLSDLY
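Tsg101 binding domain (10 uM final) was mixed with compound and a FITC-labeled PTAP peptide (50 nM final) in HEPES pH 7.5 buffer with NaCl, Tween 20, EDTA and TCEP; fluorescence polarization was read after 20 min at r.t.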
PINK1 modulator: changes PINK1 expression | 0.2% of 410,000 active | AID 624263 | PINK1 immunofluorescence, high-content cytometry, 24 h | Potency, µM (doses to about 76.6 µM), hits mostly activators; active = well fitted activation curve with a large enough effect; inconclusive = small, poorly fitted or top-dose-only effect; cell line not stated here; note: nearly all actives have a fitted effect of over 65% in size
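Compound titrations (5 concentrations, 24 h) on a stable cell line; DMSO and CCCP controls. Endpoint: fixed-cell PINK1 immunofluorescence with mitochondrial, cell and nuclear markers, scanned by microplate cytometer.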
SW480 rereplic: DNA re-replication induction in SW480 cells; AID 624297; 1.8% of 340,000 active; SW480 DNA re-replication, Hoechst DNA content imaging, 48 h; Potency, µM (highest dose often 46.1 µM), most hits filed as activators; note: nearly all actives have a fitted effect of over 55% in size
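Per well, 250 cells were exposed to pinned compound for 48 hr. Nuclear DNA was visualised with Hoechst (40 min, 37 C) and total object intensity recorded by fluorescence scanning.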
A number is an active result; n = inactive; u = inconclusive; x = no result given; ! = not confirmed by another sample. Rows were chosen to be rich in hits. Some 6.8% of all compounds tested hit in one or more screens of this group. Unless noted, calls come from the whole dose curve; as a rule, active = well fitted curve in the direction sought with a large enough effect; inconclusive = small, poorly fitted or top-dose-only effect, or another doubt; inactive = no such curve, though single readings can be large; an effect the other way counts as inactive or inconclusive.

SMILES	MCF10A rereplic	KB-3-1 cytotox	KB-V1 cytotox	TSG101-PTAP inh	PINK1 modulator	SW480 rereplic
Cc1nn2c(=O)cc(COC(=O)c3ccccc3NC(=O)C3CCCCC3)nc2s1	x	x	x	x	n	x
CCOC(=O)N1CCN(S(=O)(=O)c2ccc(F)c(C(=O)Nc3cc(C)cc(C)c3)c2)CC1	n	n	n	n	n	n
Cn1nnnc1SCc1nc2scc(-c3ccc(Cl)cc3)c2c(=O)[nH]1	n	n	u	n	39.8µM	u
COc1ccc(NC(=O)CN(C)C(=O)COc2ccccc2Cc2ccccc2)cc1	n	n	n	n	n	n
CCCC(CCC)=NNc1ccc(S(=O)(=O)Nc2ccccc2OC)cc1[N+](=O)[O-]	u	n	12µM	n	n	n
COc1ccc(Cl)cc1NC(=O)c1c(NCc2sccc2C)sc2c1CCCC2	x	x	x	x	n	x
Cc1ccc(-c2cn(-c3ccccc3)c3[n+]2CCCS3)cc1	n	1.84µM!	n	n	n	n
O=S(=O)(c1ccc(Cl)cc1)N1c2ccccc2Oc2nc3ccccc3nc21	15µM	u	u	n	n	n
CCCNC(=O)c1cnc2sc(N3CCCCCC3)nn2c1=O	x	x	x	x	n	x
CN(Cc1ccccc1)C(=O)c1cccc(NC(=O)Cc2ccc(NC(=O)C3CCN(C(=O)CCc4ccccc4)CC3)cc2)c1	n	u	n	n	n	n
O=C(c1ccc2c(c1)N(Cc1ccccc1F)C(=O)c1ccccc1S2=O)N1CCN(c2ccccc2)CC1 (stereo not drawn)	x	n	n	x	n	x
CCCCn1nc(C(=O)NCC(=O)Nc2c(C)cccc2C)c2ccccc2c1=O	n	n	1.6µM	n	n	n
COc1ccc(C(O)(CCC(C)C)C(CN2CCOCC2)c2ccc(Cl)cc2)cc1 (stereo not drawn)	u	u	25.9µM	n	u	u
Cc1cccc(N2C(=O)c3cccc4c(N)ccc(c34)C2=O)c1	u	n	n	u	n	8.2µM
Cn1c(N)c(C(=O)N/N=C/c2ccccc2)sc1=S	23µM	n	n	n	n	u
COc1ccccc1NC(=S)N(Cc1ccco1)Cc1cc2cccc(C)c2[nH]c1=O	n	n	u	n	n	n
O=c1c(Cl)c(Cl)cnn1Cc1ccc(F)cc1	3.66µM	u	n	n	n	6.51µM
O=C(N/N=C/c1cccc([N+](=O)[O-])c1)c1cccc2cc[nH]c12	n	n	n	n	n	n
CCCCOc1cccc(C2c3c(-c4cc(C)ccc4O)n[nH]c3C(=O)N2CCOC)c1 (stereo not drawn)	x	u	u	x	n	x
N#Cc1c(-c2ccc(Cl)cc2)c2c([nH]c1=O)-c1ccccc1OC2	1.84µM	n	n	n	u	5.8µM
COc1ccc(Nc2ccc(S(=O)(=O)N3CCCCC3)cc2[N+](=O)[O-])cc1OC	n	u	n	n	n	n
Cc1c(C(=S)Nc2ccccc2)cnn1-c1ccc([N+](=O)[O-])cc1	n	u	18µM	n	n	x
COC(=O)c1ccc(N2CCCCC2)c(NS(=O)(=O)c2ccc(C)cc2)c1	n	n	u	n	n	n
Cc1ccc2sc(N3CCN(C(=O)c4ccc([N+](=O)[O-])o4)CC3)nc2c1C	u	n	n	n	n	n
COc1ccc(OC)c(/C=C2\S/C(=N/NC(=O)c3ccc4ccccc4c3)NC2=O)c1	16µM	n	n	u	n	n
SMILES	MCF10A rereplic	KB-3-1 cytotox	KB-V1 cytotox	TSG101-PTAP inh	PINK1 modulator	SW480 rereplic
CN(C)S(=O)(=O)N1CCC(Oc2ccc(C(=O)N3CCCCCCC3)cc2)CC1	n	u	10µM	n	n	n
Cn1c(SCc2cccc([N+](=O)[O-])c2)nc2c(c1=O)SCC2	n	u	4.11µM	n	n	n
CC(=O)OC(C)(C)/C=C/C(=O)[C@](C)(O)C1[C@H](O)C[C@@]2(C)C3CC=C4C(C=C(O[C@@H]5O[C@H](CO)[C@@H](O)[C@H](O)[C@H]5O)C(=O)C4(C)C)[C@]3(C)C(=O)C[C@]12C (stereo partly drawn)	5.2µM	u	u	n	n	0.92µM
O=C(CSc1nc(=O)n(CCN2CCOCC2)c2c1CCC2)Nc1cccc(Cl)c1	x	x	x	x	n	x
O=C(NCc1ccc(Cl)cc1)C(=O)NCC(c1ccco1)S(=O)(=O)c1cccs1 (stereo not drawn)	x	n	n	x	n	x
Cc1ccc(C(=O)NCCNc2nc3cc(C)c(C)cc3cc2C)cc1	8.2µM	u	u	n	n	8.2µM
COc1cc(/C=C/C(=O)OCC(=O)NCc2ccccc2OC)ccc1O	n	n	n	n	n	n
Cc1cccc(-c2nc(CN3CCCC(C(=O)NC4CCCCC4)C3)c(C)o2)c1 (stereo not drawn)	u	u	21µM	n	n	n
O=C(CN1CCN(C/C=C/c2ccccc2)CC1)Nc1cc([N+](=O)[O-])ccc1Cl	n	u	23µM	n	n	n
COc1ccc(OC)c(N(CC(=O)N2CCC(C)CC2)S(=O)(=O)c2ccc(OC)c(OC)c2)c1	n	n	n	n	n	n
Cc1ccc(C(C)C)c(OCC(O)CN(C)Cc2ccccc2)c1 (stereo not drawn)	u	n	n	n	n	20.6µM
O=C(NCCc1ccccc1Cl)C1CCN(c2nc3ccccc3nc2C(F)(F)F)CC1	x	n	n	x	n	x
COC(=O)C(C)N1C(=O)S/C(=C/c2cc(C)n(C(C)C)c2C)C1=O (stereo not drawn)	n	u	4.1µM	n	n	n
Cc1noc(-c2ccccc2OCC(=O)Nc2cccc([N+](=O)[O-])c2)n1	x	n	n	x	n	x
COc1ccccc1C(=O)NCC1CCN(c2ccc(S(=O)(=O)N3CCOCC3)cc2)CC1	6.51µM	n	14.6µM	n	n	n
O=[N+]([O-])c1ccc(CSc2nc3ccccc3o2)cc1	n	n	n	n	n	n
Cc1cc(C)c2c(N)c(C(=O)N/N=C/c3cccnc3)sc2n1	16µM	n	n	n	n	u
O=S(=O)(NCC(c1ccco1)N1CCN(c2ccccc2)CC1)c1ccc(F)cc1 (stereo not drawn)	u	n	23µM	n	n	n
O=C(O)Cn1cc(C(=S)N2CCOCC2)c2ccccc21	n	n	n	n	n	n
COCCn1c(N)c(C(=O)OCc2ccccc2)c2nc3ccccc3nc21	u	n	n	n	n	u
CC1Nc2ncnc(N3CCN(c4ccccc4)CC3)c2N(Cc2ccc(Br)cc2)C1=O (stereo not drawn)	16µM	u	u	n	n	n
Cc1occc1-c1nnc(SCC(=O)Nc2nc(C(C)(C)C)cs2)o1	14.6µM	n	u	n	14.1µM	u
CCC(C)(C)NC(=O)C1CCN(S(=O)(=O)c2c(C)noc2/C=C/c2ccc(C)cc2)CC1	x	n	n	x	n	x
CCN(CC)C(=O)CSc1nnc2nnc3cc(Cl)ccc3n12	n	u	u	u	n	n
CCn1c(=O)c(C(=O)Nc2nc3ccccc3[nH]2)c(O)c2ccccc21	9.2µM	12µM	1.2µM	n	u	u
CC[n+]1ccnc2ccccc21	x	n	u	x	n	x
CCOC(=O)C1CCN(c2ncnc3c2c(-c2ccccc2)cn3-c2ccc(Cl)cc2)CC1	x	x	x	x	n	x

From PubChem
